Screens (PubChem)
miR122 inh = raises miR-122 sensor activity in Huh7 cells; activation, % at 12.5 µM; Huh7 psiCHECK-miR122 Renilla luciferase sensor, 48 h; 340,000 tested, 0.14% active;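 active = mean activation of 30% or more, with every replicate also reaching 30%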;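 note: higher luciferase signal means stronger suppression of miR-122 activity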
Numbers stand for hits; 0 = inactive. The sample as a whole holds a higher share of hits than the screen did.

SMILES | miR122 inh
C[C@H]1CN([C@@H](C)CO)C(=O)c2cc(-c3cncnc3)cnc2O[C@H]1CN(C)Cc1ccccc1 | 0
C[C@@H]1CN([C@H](C)CO)C(=O)c2cc(C#CC3(O)CCCC3)cnc2O[C@@H]1CN(C)C(=O)C1CCCCC1 | 0
CC(C)C#Cc1ccc2c(c1)O[C@@H](CN(C)C(=O)CC1CC1)[C@H](C)CN([C@@H](C)CO)S2(=O)=O | 0
CN1C(=O)c2cc(NS(=O)(=O)c3ccc(Cl)cc3)ccc2OC[C@@H]2O[C@H](CC(=O)N3CCc4ccccc4C3)CC[C@H]21 | 33
COc1cccc(NC(=O)N(C)C[C@H]2Oc3cc(-c4cccc(C(=O)N(C)C)c4)ccc3S(=O)(=O)N([C@@H](C)CO)C[C@H]2C)c1 | 0
COCC(=O)N(C)C[C@@H]1Oc2ncc(/C=C/c3ccccc3)cc2C(=O)N([C@H](C)CO)C[C@H]1C | 0
COc1ccc(-c2cnc3c(c2)C(=O)N([C@H](C)CO)C[C@@H](C)[C@@H](CN(C)Cc2ccccn2)O3)cc1 | 0
C[C@H]1CN([C@@H](C)CO)S(=O)(=O)c2ccc(-c3cccc(C#N)c3)cc2O[C@@H]1CN(C)Cc1ccccn1 | 0
CCC(=O)N1C[C@@H](C)[C@H](OC)CN(C)C(=O)c2ccc(NS(C)(=O)=O)cc2OC[C@H]1C | 0
C[C@@H]1CN([C@@H](C)CO)C(=O)c2cc(-c3cncnc3)cnc2O[C@H]1CN(C)Cc1ccccc1 | 0
COCC(=O)N(C)C[C@@H]1Oc2cc(-c3cccc(F)c3)ccc2S(=O)(=O)N([C@H](C)CO)C[C@@H]1C | 0
C[C@@H](O)C#Cc1cnc2c(c1)C(=O)N([C@@H](C)CO)C[C@H](C)[C@H](CN(C)C(=O)CN(C)C)O2 | 0
COc1ccc(-c2cnc3c(c2)C(=O)N([C@@H](C)CO)C[C@H](C)[C@@H](CN(C)C(=O)Cc2ccccc2)O3)cc1 | 0
CCC(=O)N(C)C[C@@H]1Oc2cc(-c3cccnc3)ccc2S(=O)(=O)N([C@H](C)CO)C[C@H]1C | 0
C[C@@H]1CN([C@@H](C)CO)C(=O)c2cc(/C=C/c3ccccc3)cnc2O[C@H]1CN(C)C(=O)c1ccncc1 | 0
O=C(N[C@H]1CC[C@H](CCn2cc(C3(O)CCCC3)nn2)O[C@H]1CO)c1ccccc1F | 42
C[C@@H]1CN([C@@H](C)CO)C(=O)c2cc(N(C)C)ccc2O[C@@H]1CN(C)C(=O)Nc1ccc(F)cc1 | 0
CC(C)NC(=O)N(C)C[C@@H]1Oc2ncc(C3=CCCCC3)cc2C(=O)N([C@@H](C)CO)C[C@H]1C | 0
CCC(=O)Nc1ccc2c(c1)OC[C@H](C)N(C(=O)c1ccccc1F)C[C@@H](C)[C@@H](OC)CN(C)C2=O | 0
COc1cccc(-c2cnc3c(c2)C(=O)N([C@@H](C)CO)C[C@H](C)[C@H](CN(C)C(=O)Nc2ccccc2F)O3)c1 | 0
CC(=O)N(C)C[C@@H]1Oc2cc(C#CC3CCCCC3)ccc2S(=O)(=O)N([C@@H](C)CO)C[C@@H]1C | 0
C[C@@H]1CN([C@@H](C)CO)S(=O)(=O)c2ccc(-c3cccc(C(=O)N(C)C)c3)cc2O[C@H]1CN(C)C(=O)Nc1ccccc1 | 0
CN1C(=O)c2cc(NC(=O)c3cccc(F)c3)ccc2OC[C@H]2O[C@H](CC(=O)N3CCc4ccccc4C3)CC[C@H]21 | 37
COc1cccc(-c2cnc3c(c2)C(=O)N([C@@H](C)CO)C[C@H](C)[C@@H](CN(C)CC2CCOCC2)O3)c1 | 0
COc1ccc(-c2c(C(C)=O)c(C)nc3sc4c(c23)NC(c2ccccc2)NC4=O)cc1 (stereo unspecified) | 36
SMILES | miR122 inh
C/C=C/c1ccc2c(c1)O[C@H](CN(C)C(=O)Nc1ccc(OC)cc1)[C@H](C)CN([C@@H](C)CO)S2(=O)=O | 0
CO[C@@H]1CN(C)C(=O)c2ccc(NC(=O)NC(C)C)cc2OC[C@H](C)NC[C@H]1C | 0
C=CCNC(=O)c1ccccc1NC(=O)c1ccc(Cl)c(S(=O)(=O)Nc2cc(C)ccc2C)c1 | 0
C[C@@H]1CN([C@H](C)CO)C(=O)c2cc(C#Cc3cccc(F)c3)cnc2O[C@H]1CN(C)CC1CCOCC1 | 0
CCCNC(=O)N(C)C[C@@H]1Oc2ncc(-c3ccc(C(=O)N(C)C)cc3)cc2C(=O)N([C@@H](C)CO)C[C@@H]1C | 0
C[C@@H]1CN([C@H](C)CO)C(=O)c2cc(-c3cccc(C(=O)N(C)C)c3)cnc2O[C@H]1CN(C)C(=O)Cc1ccccn1 | 0
CCOC(=O)/C(C#N)=C1/C=CN(Cc2ccccc2)C=N1 | 33
OC(CNCCC1C=Nc2ccccc21)Cn1c2ccc(Cl)cc2c2cc(Cl)ccc21 (stereo unspecified) | 55.1
C[C@@H]1CN([C@H](C)CO)S(=O)(=O)c2ccc(C#CC3(O)CCCC3)cc2O[C@@H]1CN(C)C(=O)Nc1ccc(F)cc1 | 0
C[C@@H]1CN([C@@H](C)CO)S(=O)(=O)c2ccc(C#CC3(O)CCCC3)cc2O[C@@H]1CN(C)C(=O)c1cccnc1 | 47
CCC(=O)Nc1ccc2c(c1)OC[C@H](C)N(Cc1ccccc1F)C[C@@H](C)[C@H](OC)CN(C)C2=O | 0
Cc1ccccc1-c1cnc2c(c1)C(=O)N([C@H](C)CO)C[C@@H](C)[C@H](CN(C)C(=O)c1ccccc1)O2 | 0
COc1cccc(-c2cnc3c(c2)C(=O)N([C@H](C)CO)C[C@H](C)[C@H](CN(C)S(=O)(=O)c2ccc(C)cc2)O3)c1 | 0
CCCNC(=O)N(C)C[C@@H]1Oc2ncc(C#CCC(C)C)cc2C(=O)N([C@@H](C)CO)C[C@H]1C | 0
CCC(=O)Nc1ccc2c(c1)OC[C@H](C)NC[C@H](C)[C@@H](OC)CN(C)C2=O | 0
C=CCNC(=S)NNC(=O)Cn1c(-c2ccccc2)cc(=O)n2ncnc12 | 34.0
CC(C)C#Cc1cnc2c(c1)C(=O)N([C@H](C)CO)C[C@H](C)[C@@H](CN(C)C(=O)c1ccccc1)O2 | 0
CC(=O)N(C)C[C@@H]1Oc2cc(C#C[C@@H](C)O)ccc2S(=O)(=O)N([C@H](C)CO)C[C@H]1C | 0
Cc1sc2ncnc(N/N=C/c3ccccc3O)c2c1C | 37
CCCNC(=O)N(C)C[C@H]1Oc2ncc(C#Cc3ccccc3F)cc2C(=O)N([C@H](C)CO)C[C@@H]1C | 0
C[C@H]1CN([C@@H](C)CO)S(=O)(=O)c2ccc(C#CCC3CCCC3)cc2O[C@@H]1CN(C)C(=O)CC1CC1 | 0
CCC(=O)N1C[C@@H](C)[C@@H](OC)CN(C)C(=O)c2ccc(NS(C)(=O)=O)cc2OC[C@H]1C | 0
C[C@@H]1CN([C@H](C)CO)C(=O)c2cc(-c3cccnc3)cnc2O[C@H]1CN(C)S(C)(=O)=O | 0
CCCC#Cc1ccc2c(c1)O[C@@H](CN(C)C(=O)c1cccnc1)[C@@H](C)CN([C@@H](C)CO)S2(=O)=O | 0
C[C@@H]1CN([C@@H](C)CO)S(=O)(=O)c2ccc(C#Cc3ccccc3F)cc2O[C@@H]1CN(C)C(=O)c1ccc2c(c1)OCO2 | 41
SMILES | miR122 inh
C[C@H]1CN([C@@H](C)CO)S(=O)(=O)c2ccc(-c3ccncc3)cc2O[C@@H]1CN(C)Cc1cncnc1 | 0
C[C@H]1CN([C@@H](C)CO)S(=O)(=O)c2ccc(C#Cc3ccccc3F)cc2O[C@@H]1CN(C)C(=O)Cc1ccccc1 | 0
COCC#Cc1ccc2c(c1)O[C@@H](CN(C)Cc1cncnc1)[C@H](C)CN([C@@H](C)CO)S2(=O)=O | 0
O=[N+]([O-])c1ccc(O)c(/C=N/Nc2ccc(Cl)nn2)c1 | 45.8
COc1ccc(NC(=O)CCN2C(=O)c3ccccc3C2=O)cc1 | 0
Cc1cc(C)cc(NC(=O)c2ccc(CSc3nnc(C)s3)cc2)c1 | 34
C[C@H]1CN([C@@H](C)CO)S(=O)(=O)c2ccc(C#Cc3cccnc3)cc2O[C@H]1CN(C)C(=O)C1CC1 | 0
C[C@H](CO)N1C[C@H](C)[C@@H](CN(C)S(C)(=O)=O)Oc2ncc(C#Cc3cccnc3)cc2C1=O | 0
C/C=C/c1cnc2c(c1)C(=O)N([C@@H](C)CO)C[C@@H](C)[C@H](CN(C)C(=O)c1cccnc1)O2 | 0
